Measured values from PubChem BioAssay (NCATS).
Results filed as inconclusive are left out. The source made the active and inactive calls. Unless noted, calls follow the shape of the full dose curve.

Target: Lysosomal acid glucosylceramidase (Homo sapiens) (UniProt P04062)
Assay: Glucocerebrosidase-p2 (AID 348; in the data active = potency below about 10 µM; also: potency is read from the fitted curve at half-maximal effect)
Details: purified GBA, blue fluorogenic substrate, 40 min
In short: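 Compounds titrated from 0.6 nM upwards against 0.2 nM enzyme in pH 5.9 citric acid/KH2PO4, taurocholate, tween-20; blue fluorogenic substrate 80 uM, 40 min room temperature, stopped and read Ex 365/Em 440 for AC50.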

Sequence of Lysosomal acid glucosylceramidase (Homo sapiens) (P04062 whole entry, looked up): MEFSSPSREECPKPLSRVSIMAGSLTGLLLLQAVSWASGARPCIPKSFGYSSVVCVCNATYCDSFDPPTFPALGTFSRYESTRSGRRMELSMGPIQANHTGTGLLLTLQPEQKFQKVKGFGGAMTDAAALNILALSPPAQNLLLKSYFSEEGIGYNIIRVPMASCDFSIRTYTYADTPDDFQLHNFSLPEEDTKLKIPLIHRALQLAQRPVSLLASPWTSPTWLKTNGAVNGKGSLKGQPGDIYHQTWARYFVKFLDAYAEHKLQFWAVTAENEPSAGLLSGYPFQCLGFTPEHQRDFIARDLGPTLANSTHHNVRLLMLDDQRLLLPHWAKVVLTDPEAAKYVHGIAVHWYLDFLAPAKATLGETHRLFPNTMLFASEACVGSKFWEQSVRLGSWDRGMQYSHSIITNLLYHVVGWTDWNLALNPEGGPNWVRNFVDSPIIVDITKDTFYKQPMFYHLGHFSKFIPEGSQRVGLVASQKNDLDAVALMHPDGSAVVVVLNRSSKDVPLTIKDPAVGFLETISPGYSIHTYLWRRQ

Potency, inactive:
COc1ccc(-n2c(=O)c(-c3cc(F)cc(F)c3)nc3cnc(N4CCNCC4)nc32)cc1 > 11.4 µM
COc1ccc(NC(=O)N2CC3(CCN(C(=O)c4cccc(F)c4)CC3)C2)cc1 > 11.4 µM
COc1ccc(Oc2ncc3nc(-c4cccs4)c(=O)n(Cc4cccs4)c3n2)cc1 > 11.4 µM
O=c1c(-c2cccs2)nc2cnc(Oc3cccc(Cl)c3)nc2n1C[C@H]1CCCO1 > 11.4 µM
COc1cccc(Nc2ncc3nc(-c4ccc(F)cc4)c(=O)n(C[C@H]4CCCO4)c3n2)c1 > 11.4 µM
CN(C)c1ncc2nc(-c3ccccc3)c(=O)n(C3CC3)c2n1 > 11.4 µM
O=c1c(-c2ccc(Cl)cc2)nc2cncnc2n1Cc1ccc(F)cc1 > 11.4 µM
COc1cccc(Cn2c(=O)c(C)nc3cnc(OCc4ccccc4)nc32)c1 > 11.4 µM
COc1ccc(C(=O)N2CCC3(CCN(C(=O)Nc4cccc(C#N)c4)CC3)CC2)cc1 > 11.4 µM
CCNc1ncc2nc(-c3cc(F)cc(F)c3)c(=O)n(-c3ccc(OC)cc3)c2n1 > 11.4 µM
O=C(Nc1cccc(F)c1)N1CCCC2(CCN(C(=O)c3cccc(F)c3)CC2)C1 > 11.4 µM
O=S(=O)(c1ccccc1)N1CCC2(CCCN(Cc3cc(C(F)(F)F)cc(C(F)(F)F)c3)C2)CC1 > 11.4 µM
O=C(Oc1ccccc1)N1CCC2(CCCN(c3ncccn3)C2)CC1 > 11.4 µM
CCNc1ncc2nc(-c3cc(F)cc(F)c3)c(=O)n(-c3ccccc3)c2n1 > 11.4 µM
CCNc1ncc2nc(-c3ccccc3)c(=O)n(CCc3ccccc3)c2n1 > 11.4 µM
COCCn1c(=O)c(-c2cccs2)nc2cnc(Oc3cccc(Cl)c3)nc21 > 11.4 µM
O=c1c(-c2ccc(Cl)cc2)nc2cnc(N3CCNCC3)nc2n1Cc1ccc(F)cc1 > 11.4 µM
O=c1cnc2cnc(Nc3ccccc3)nc2n1C[C@H]1CCCO1 > 11.4 µM

Test system: not listed separately
Assay: AP1 Signaling Pathway (AID 357; active = well fitted curve in either direction with a large enough effect, not every such curve was filed as active; also: % is scaled to controls: 0 for no effect and ±100 for the full control effect)
Details: ME-180 (cervical carcinoma) AP-1-bla reporter, EGF-induced, beta-lactamase ratio, 5 h; at 7.69 µM (top of the series) unless noted
In short: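 AP-1-bla ME-180 cells with beta-lactamase reporter under AP-1 response element, stimulated with EC50 EGF; compounds titrated, 5 hours at 37 degrees Celsius. CCF4 read at 460/530 nm ratio; positive and negative modulators judged by AC50.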

Activity change, negative = inhibition, inactive:
O=C(c1cnccn1)N1CCC2(CCCN(c3ncccn3)C2)CC1 -8.6%
COCCNc1nc(-c2ccccc2C(F)(F)F)nc2ccccc12 -4.03%
COc1ccc(NC(=O)N2CCCC3(CCN(C(=O)c4cccc(F)c4)CC3)C2)cc1 -26.5%
Oc1cc2c(c(Cl)c1O)CCNC[C@H]2c1ccccc1 -21% [at 38 µM]
c1ccc(-c2ccc(N3CCCC4(CCNCC4)C3)cc2)cc1 9.27%
CC(C)NC(=O)N1CC[C@@]2(CCCN(C(=O)c3ccco3)C2)C1 -6.33%
O=c1c(-c2ccc(Cl)cc2)nc2cnc(N3CCOCC3)nc2n1C1CC1 6.61%
O=C(c1cnccn1)N1CCC2(CC1)CN(Cc1cc(C(F)(F)F)cc(C(F)(F)F)c1)C2 -17.8%
COC(=O)N1CCC2(CCN(C(=O)Nc3cccc(F)c3)CC2)CC1 -21.3%
COc1ncc2nc(CCc3ccccc3)c(=O)n(CCC#N)c2n1 -1.07%
COc1ccc(Oc2ncc3ncc(=O)n(CCc4ccccc4)c3n2)cc1 -14.7%
O=C(c1cnccn1)N1CCC2(CCCN(c3ccccn3)C2)CC1 -13%
COc1cccc(Cn2c(=O)c(CCc3ccccc3)nc3cnc(OC)nc32)c1 -4.92%
COc1ccc(Oc2ncc3nc(-c4ccccc4)c(=O)n(Cc4cccs4)c3n2)cc1 -8.46%
O=c1c(-c2cccs2)nc2cncnc2n1C1CC1 0.545%
COc1ccccc1-c1nc(N(C)Cc2ccco2)c2ccccc2n1 27.9%
COc1ccccc1CNc1nc(-c2ccc(N(C)C)cc2)nc2ccccc12 1.38%
CCNc1ncc2nc(-c3cccc(C#N)c3)c(=O)n(C)c2n1 15.2%
COc1ccc(NC(=O)N2CCC3(CC2)CCN(C(=O)c2cccc(F)c2)CC3)cc1 -4.05%
COc1ncc2nc(-c3ccc(Cl)cc3)c(=O)n(CCc3ccccc3)c2n1 -3.59%
O=C(c1cccc(F)c1)N1CCC2(CC1)CCN(c1ccc(-c3ccccc3)cc1)CC2 4.61%

Target: Cytochrome P450 1A2 (Homo sapiens) (UniProt P05177)
Sequence (P05177 whole entry, looked up): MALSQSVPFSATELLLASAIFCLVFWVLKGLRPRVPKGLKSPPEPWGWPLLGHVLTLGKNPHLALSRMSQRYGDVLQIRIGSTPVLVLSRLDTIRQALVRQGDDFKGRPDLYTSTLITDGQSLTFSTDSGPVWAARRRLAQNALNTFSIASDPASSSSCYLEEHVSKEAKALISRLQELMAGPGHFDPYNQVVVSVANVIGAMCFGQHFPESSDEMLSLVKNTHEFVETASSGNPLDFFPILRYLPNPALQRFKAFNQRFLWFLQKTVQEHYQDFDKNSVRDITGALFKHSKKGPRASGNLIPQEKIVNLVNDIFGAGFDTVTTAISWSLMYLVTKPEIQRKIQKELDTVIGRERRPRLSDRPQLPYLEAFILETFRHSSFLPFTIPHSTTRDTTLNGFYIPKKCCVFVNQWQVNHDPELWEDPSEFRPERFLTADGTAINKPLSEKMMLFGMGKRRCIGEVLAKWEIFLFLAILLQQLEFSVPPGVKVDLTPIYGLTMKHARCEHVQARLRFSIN
Assay: p450-cyp1a2 (AID 410); also: potency is read from the fitted curve at half-maximal effect;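 as to Activity change, negative = inhibition: -100% = full effect of reference inhibitor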
Details: recombinant CYP1A2, luciferin-ME demethylation, luminescence; series mostly up to 57 µM
In short: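 Inhibition was calculated relative to 57 uM furafylline (full inhibition). The reaction used human CYP1A2 at 20nM with Luciferin-ME at its Km, 100uM, driven by an NADPH-regenerating system for 60 min at room temperature.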

Potency, active:
COCCNc1nc(-c2ccccc2C(F)(F)F)nc2ccccc12 1.26 µM
COc1ccc(-n2c(=O)c(-c3cc(F)cc(F)c3)nc3cnc(N4CCNCC4)nc32)cc1 12.6 µM
O=c1c(-c2cccs2)nc2cnc(Oc3cccc(Cl)c3)nc2n1C[C@H]1CCCO1 3.16 µM
c1ccc(-c2ccc(N3CCCC4(CCNCC4)C3)cc2)cc1 10 µM
O=c1c(-c2ccc(Cl)cc2)nc2cnc(N3CCOCC3)nc2n1C1CC1 1.26 µM
CN(C)c1ncc2nc(-c3ccccc3)c(=O)n(C3CC3)c2n1 2.51 µM
COC(=O)N1CCC2(CCN(C(=O)Nc3cccc(F)c3)CC2)CC1 12.6 µM
COc1ncc2nc(CCc3ccccc3)c(=O)n(CCC#N)c2n1 15.8 µM
COc1ccc(Oc2ncc3ncc(=O)n(CCc4ccccc4)c3n2)cc1 0.631 µM
COc1cccc(Cn2c(=O)c(CCc3ccccc3)nc3cnc(OC)nc32)c1 12.6 µM
CCNc1ncc2nc(-c3ccccc3)c(=O)n(CCc3ccccc3)c2n1 12.6 µM
O=c1c(-c2cccs2)nc2cncnc2n1C1CC1 2.51 µM
COc1ccccc1-c1nc(N(C)Cc2ccco2)c2ccccc2n1 0.501 µM
COc1ccccc1CNc1nc(-c2ccc(N(C)C)cc2)nc2ccccc12 2.51 µM
CCNc1ncc2nc(-c3cccc(C#N)c3)c(=O)n(C)c2n1 2.51 µM
O=c1c(-c2ccc(Cl)cc2)nc2cnc(N3CCNCC3)nc2n1Cc1ccc(F)cc1 15.8 µM
O=c1cnc2cnc(Nc3ccccc3)nc2n1C[C@H]1CCCO1 0.794 µM

Potency, inactive:
O=C(c1cnccn1)N1CCC2(CCCN(c3ncccn3)C2)CC1
COc1ccc(NC(=O)N2CCCC3(CCN(C(=O)c4cccc(F)c4)CC3)C2)cc1
Oc1cc2c(c(Cl)c1O)CCNC[C@H]2c1ccccc1
O=C(c1cnccn1)N1CCC2(CC1)CN(Cc1cc(C(F)(F)F)cc(C(F)(F)F)c1)C2
O=C(c1cnccn1)N1CCC2(CCCN(c3ccccn3)C2)CC1
COc1ccc(NC(=O)N2CCC3(CC2)CCN(C(=O)c2cccc(F)c2)CC3)cc1
